From PubChem BioAssay
SMN2 splice enh: qHTS Assay for Enhancers of SMN2 Splice Variant Expression | hit rate 2.8% among 210,000 | HEK293 SMN2-luciferase splicing reporter, luminescence, 30-36 h | Potency, µM (series often up to 46.1 µM), for the others: top-dose activity change, positive = activation, usual class: activators; note: % of control where 0% means no effect; nearly all actives have a fitted effect of over 55% in size
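qHTS luciferase splicing reporter: luminescence rises when SMN2 exon 7 is included in transfected HEK293 cells. Compound exposure lasted 30-36 h at 37C, with 4.5 mM final sodium butyrate as control, followed by a ONE-Glo read.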
ELG1 repair inh: qHTS screen for small molecules that inhibit ELG1-dependent DNA repair in human embryonic kidney (HEK293T) cells expressing luciferase-tagged ELG1; HEK293T ELG1-luciferase reporter, luminescence, 16 h; DNA damage induced by 5-fluorouridine; Potency, µM (doses to about 46.1 µM), inactives show at the highest dose activity change, negative = inhibition, usual class: inhibitors; hit rate 2.3% among 330,000; note: % is set by controls: 0 for no effect and ±100 for the full control effect; nearly all actives have a fitted effect of over 55% in size
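In this reporter screen, reduction of luminescence relative to DMSO vehicle indicated activity. Compounds and 5-fluorouridine were added together to 2,000 cells per well, incubated for 16 hr at 37 °C, then developed with ONE-Glo.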
FLuc counter: qHTS profiling assay for firefly luciferase inhibitor/activator using purifed enzyme and Km concentrations of substrates (counterscreen for miR-21 project) | Potency, µM (series often up to 57.5 µM), for the others: at the highest dose activity change, negative = inhibition, hits mostly inhibitors | hit rate 6.9% among 360,000 | purified FLuc, Km substrates, luminescence inhibition | Luciferin 4-monooxygenase (Photinus pyralis), P08659;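 note: plate controls were vehicle for no effect and reference inhibitor for full effect; nearly all actives have a fitted effect of over 55% in size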
Target sequence (P08659 whole entry, looked up): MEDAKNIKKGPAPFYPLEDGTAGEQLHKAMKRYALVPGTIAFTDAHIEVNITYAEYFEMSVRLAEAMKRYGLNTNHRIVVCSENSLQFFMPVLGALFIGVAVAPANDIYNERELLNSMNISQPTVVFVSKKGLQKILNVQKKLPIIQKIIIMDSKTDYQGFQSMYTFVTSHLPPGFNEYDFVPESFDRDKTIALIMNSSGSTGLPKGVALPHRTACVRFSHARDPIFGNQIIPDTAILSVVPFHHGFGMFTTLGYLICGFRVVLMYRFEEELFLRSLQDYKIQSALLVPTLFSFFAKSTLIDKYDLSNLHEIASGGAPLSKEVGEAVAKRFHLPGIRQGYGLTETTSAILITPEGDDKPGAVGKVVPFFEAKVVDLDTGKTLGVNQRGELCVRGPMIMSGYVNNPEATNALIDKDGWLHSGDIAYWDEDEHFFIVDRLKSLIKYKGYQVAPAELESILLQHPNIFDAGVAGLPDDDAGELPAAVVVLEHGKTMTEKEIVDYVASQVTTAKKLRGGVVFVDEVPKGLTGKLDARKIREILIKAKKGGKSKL
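Purified P. pyralis luciferase (10nM final) with 10uM D-luciferin and 10uM ATP (Km levels) in 50mM Tris acetate pH 7.5, 10mM Mg acetate, 0.01% Tween-20, 0.05% BSA; qHTS 6-point titration, ~60 µM downward; luminescence read.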
Rab9 promoter act: qHTS Assay for Rab9 Promoter Activators; Huh7 Rab9 promoter-luciferase reporter, luminescence, 24 h; Potency, µM (highest dose often 9.22 µM), for the others: top-dose activation, negative = inhibition, most hits filed as activators; hit rate 2.8% among 320,000; AID 485297, 2010; note: % of control where 0% means no effect; nearly all actives have a fitted effect of over 60% in size
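Rab9 promoter-driven luciferase in stably transfected Huh7 cells; 1500 cells/well rested 2 h, exposed to compound in DMSO for 24 h at 37 °C, 5% CO2. Luminescence read 10 min after adding luciferase reagent at ambient temperature.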
ELG1 genotoxic: qHTS screen for small molecules that induce genotoxicity in human embryonic kidney (HEK293T) cells expressing luciferase-tagged ELG1. HEK293T ELG1-luciferase reporter, luminescence, 16 h. Potency, µM (doses to about 46 µM), inactives show at the highest dose activity change, positive = activation, most hits filed as activators. hit rate 1.3% among 330,000. AID 504466, 2011; note: % of control where 0% means no effect; nearly all actives have a fitted effect of over 60% in size
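DMSO vehicle served as control against compound-treated ELG1-luciferase HEK293T cells; exposure lasted 16 hr at 37 °C and 5% CO2, followed by ONE-Glo luminescence detection after 30 min.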
NPC1 promoter act: qHTS Assay for NPC1 Promoter Activators | Huh7 NPC1 promoter luciferase reporter, 24 h | Potency, µM (titrated, usually from 9.22 µM), for inactives: at the top dose activation, usual class: activators | hit rate 2.4% among 320,000; note: % of control where 0% means no effect; nearly all actives have a fitted effect of over 60% in size
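Luminescence read-out of NPC1 promoter-driven luciferase in stably transfected Huh7 cells; compounds delivered in DMSO and left 24 h at 37C, 5% CO2, qHTS titration format.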
Starred values were filed as active, the others as inactive; ? = inconclusive; / = no result shown; [ ] = another dose, or the depositor's remark. An excerpt weighted towards active compounds, which were near 9.4% of everything screened. Calls come from the whole dose curve; as a rule, active = well fitted curve in the direction sought with a large enough effect; inconclusive = small, poorly fitted or top-dose-only effect, or another doubt; inactive = no such curve, though single readings can be large; an effect the other way counts as inactive or inconclusive. Potency is the fitted concentration of half-maximal effect.

SMILES | SMN2 splice enh | ELG1 repair inh | FLuc counter | Rab9 promoter act | ELG1 genotoxic | NPC1 promoter act
Cc1csc2c(N3CCC(C(=O)O)CC3)ncnc12 | / | ? | 17µM* | 18% | 8% | 2%
CC(=O)NCc1nc2cccnc2n1Cc1ccccc1 | / | / | 0% | / | / | /
Cc1ccc(-c2nn(-c3ccccc3)cc2CO)o1 | 8.9µM* | ? | 12µM* | ? | ? | ?
CCOC(=O)c1sc(N)c(C(=O)OCC)c1COC(=O)C1CC(=O)N(Cc2ccco2)C1 (configuration not stated) | 8% | ? | -2% | -2% | 5% | 3%
C=CCN(c1ccccc1)S(=O)(=O)c1cccc(C(=O)Nc2nc3ccccc3[nH]2)c1 | 1% | 23µM* | -1% | -7% | -8% | -1%
O=C(CCCCCCCC(=O)c1ccccc1)c1ccccc1 | 1% | 1% | -18% | -7% | 0% | 10%
COC(=O)c1sc(S(=O)(=O)NCc2cccs2)c(C(=O)OC)c1C | -24% | 15µM* | 5% | -4% | -6% | -2%
CCCc1c(C)c2ccc(O)c(CN3CCN(c4ccc(F)cc4)CC3)c2oc1=O | / | / | 0% | / | / | /
Cc1ccc(Cl)cc1N1CCN(C(=O)CCCn2c(=O)c3cccn3c3cccnc32)CC1 | / | ? | 0% | -3% | -1%[9.26 µM] | -2%
C=CCN(c1ccccc1)S(=O)(=O)c1cccc(C(=O)NCc2ccncc2)c1 | / | 8.2µM* | 5% | -7% | -1% | -2%
CC(=O)c1ccc(N2CCN(C(=O)c3cc4c(s3)-c3ccccc3OC4)CC2)cc1 | 7% | / | -7% | / | / | /
COc1ccccc1OCC(=O)Nc1cc(S(=O)(=O)N2CCOCC2)ccc1N1CCCCC1 | / | 26µM* | / | / | -7% | /
Cc1nc(-c2cccc(NC(=O)C(C)Oc3ccccc3)c2)cs1 (configuration not stated) | / | 0% | ? | 3% | -14% | -4%
CN(C)S(=O)(=O)c1ccc(C(=O)Nc2cccc(S(=O)(=O)NC3=NCCC3)c2)cc1 | / | 2% | -19% | -3% | 0% | -2%
CC(=O)Nc1nc(-c2ccccc2)c(-c2ccccc2)o1 | 5% | -3% | -11% | -12% | 1% | 1%
Cn1nc(C(=O)Nc2cc(F)ccc2F)c2c1-c1ccccc1SC2 | / | / | -1% | / | / | /
CCCN1CCN(CCNC(=O)Nc2cc(C)ccc2OC)CC1 | 9% | / | 6% | / | / | /
Cc1cc(Cl)ccc1OCC(=O)Nc1cccc(S(=O)(=O)N2CCCC2)c1 | / | -14% | 9.5µM* | -3% | -5% | -4%
CC[n+]1c(/C=C/N(C)c2ccccc2)n(-c2ccccc2)c2ccc(-c3nc4ccccc4s3)cc21 | / | 4.1µM* | -16% | -49% | -41% | -41%
Cc1ccc(NCc2cccn2-c2nnc(N3CCC(C(=O)NCCc4ccc(Cl)cc4)CC3)s2)cc1 | -43% | / | 3% | / | / | /
Cn1c(CO)nc2cc(N)ccc21 | / | 8% | 17µM* | 0% | -1% | 0%
CCCOc1ccc(NC(=O)CC2C(=O)N(c3cccc(OC)c3)C(=O)N2CCc2ccncc2)cc1 (configuration not stated) | / | / | 5% | / | / | /
O=C(c1cc(-c2cccc(O)c2)on1)N1CCCC1 | / | ? | 6µM* | ? | 7.3µM* | ?
COc1cccc(N(C(=O)CCl)C(C(=O)NCCc2ccccc2)c2cccs2)c1 (configuration not stated) | -15%[1.84 µM] | 16µM* | -16% | -44% | -17% | -40%
CCOC(=O)c1cc(C(=O)Nc2ccc(C)c(F)c2)nn1C | 42% | ? | 7.6µM* | 2.8µM* | ? | 4µM*
SMILES | SMN2 splice enh | ELG1 repair inh | FLuc counter | Rab9 promoter act | ELG1 genotoxic | NPC1 promoter act
N#C/C(=N\Nc1ccc(Cl)cc1)C(=O)c1ccsc1 | / | 2.3µM* | ? | -3% | -5% | 12%
O=C1S/C(=C\C=C\c2ccco2)C(=O)N1c1ccc(O)cc1 | 23% | ? | 15µM* | ? | ? | 26%
O=C(CSc1ncnc2ccccc12)c1ccc2c(c1)OCCO2 | / | ? | 3.4µM* | 2.8µM* | ? | ?
Cc1csc2nc(COC(=O)c3cccc(NC(=O)COc4ccccc4Cl)c3)cc(=O)n12 | / | / | 1.2µM* | / | / | /
COc1ccc(C2Nc3ccccc3-n3c(-c4ccccc4)c4c(=O)n(C)c(=O)n(C)c4c32)cc1 (configuration not stated) | / | / | -6% | / | / | /
O=C(Nc1nc2c(F)cccc2s1)c1ccc([N+](=O)[O-])o1 | / | ? | ? | ? | 2% | 4µM*
COc1ccccc1CNC(=O)c1ccc(CSc2nc3ccncc3n2Cc2cccc(F)c2)cc1 | 1% | / | 5% | / | / | /
Cc1ccc(C(=O)N2CCN(c3ccc(NC(=S)NC(=O)Cc4ccccc4)cc3)CC2)cc1 | -34% | 0% | -1% | -8% | -1% | -6%
CCCCn1c(SCC(=O)N2c3ccccc3CCc3ccccc32)nc2c1c(=O)n(C)c(=O)n2C | 12% | 21µM* | 3% | 0% | -5% | -8%
COc1cccc(Nc2nc(-c3sc(NC(=O)c4ccccc4)nc3C)cs2)c1 | -59% | ? | 19µM* | -1% | -7% | 0%
CCCN(C(=O)c1noc2c1COc1ccc(C)cc1-2)c1ccc(Cl)c(Cl)c1 | / | / | 1% | / | / | /
COc1cc(O)c2c(c1)OC(C)(C)CC2=O | -8% | -1% | -2% | -4% | -1% | -1%
N#C/C(C(=O)NCc1ccccc1)=C1/N=C(NC(=O)c2ccco2)c2ccccc21 | / | 1% | 2% | 0% | -4% | 1%
Cc1ccc(-c2cc(C(=O)NCCCN3CCCC3)c3ccccc3n2)cc1C | / | ? | ? | -9% | ? | 0%
COc1ccc(-c2noc(-c3ccccc3C(=O)NCc3ccco3)n2)cc1OC | -10% | 8.2µM* | 19µM* | -3% | -19% | 9%
Cc1cccc(CNC(=O)CCCN2C(=O)c3cccnc3Oc3ccccc32)c1 | / | / | -3% | / | / | /
CN(c1ccc(F)cc1)S(=O)(=O)N1CCCC(C(=O)NCCc2ccccc2)C1 (configuration not stated) | / | / | -8% | / | / | /
CCCCN1C(=O)C(=O)N(c2ccccc2)C1=S | 11µM* | ? | 12µM* | 3.5µM* | ? | 3.2µM*
COc1ccc2c(Sc3ccccc3)c(C(=O)NCCc3ccc(Cl)cc3)[nH]c2c1 | / | / | 5.4µM* | / | / | /
O=C(c1cccc(COc2ccc(Cl)cc2Cl)c1)N1CCN(c2ccccn2)CC1 | 4µM* | / | 4.8µM* | / | / | /
COc1cccc(CNC(=O)Cc2ccc(NC(=O)C3=C(C)OCCS3)cc2)c1 | / | ? | 1.9µM* | 3.2µM* | ? | ?
